Results on 2 sequences are retold here after PMC7862700, “An all-to-all approach to the identification of sequence-specific readers for epigenetic DNA modifications on cytosine”.

Common to all, as to assay: DAPPL (digital affinity profiling via proximity ligation, sequencing); 10 mM Tris-HCl pH 7.5, 50 mM NaCl, 1 mM DTT, 4% glycerol, room temperature, 30 min; GST-TFs on glutathione beads, 16-mer random dsDNA library, 0.1% formaldehyde crosslink after washing; high values mean tight binding
Common to all, as to settings: protein: recombinant; tags: N-terminal GST; dsDNA, one strand shown

One test has as its target T1, FLI1 (Homo sapiens, UniProt Q01543 1-452).
T1 sequence: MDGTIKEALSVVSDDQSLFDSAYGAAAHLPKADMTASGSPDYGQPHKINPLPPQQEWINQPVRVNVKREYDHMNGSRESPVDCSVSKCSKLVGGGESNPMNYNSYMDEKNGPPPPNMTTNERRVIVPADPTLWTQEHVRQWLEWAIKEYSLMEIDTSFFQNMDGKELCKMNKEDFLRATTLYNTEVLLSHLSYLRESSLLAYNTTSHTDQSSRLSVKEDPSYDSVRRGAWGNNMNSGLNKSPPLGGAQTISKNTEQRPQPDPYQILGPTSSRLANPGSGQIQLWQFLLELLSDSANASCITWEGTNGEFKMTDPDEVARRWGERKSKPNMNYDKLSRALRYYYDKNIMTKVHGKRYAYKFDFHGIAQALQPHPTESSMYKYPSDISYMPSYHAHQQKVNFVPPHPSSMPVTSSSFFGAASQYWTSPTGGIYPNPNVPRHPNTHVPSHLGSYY
The method, boiled down:
(§1)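 Beads coated with glutathione captured GST-fused human transcription factors that had been expressed in yeast, and the factors were then given DNA barcodes and pooled with a tag-only sample. The pools were incubated with 200 nmole of a random double-stranded 16-mer DNA library in Tris/NaCl/DTT/glycerol buffer for 30 min at room temperature, washed, crosslinked with 0.1% formaldehyde and proximity-ligated with BsaI/T4 ligase at 37 °C for 1 h. PCR amplification and Illumina NextSeq500 sequencing came last. Binding signal is each hexamer's read frequency for a factor divided by its frequency for the tag-only sample.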

The target in another test is T2, ELK1 (Homo sapiens, UniProt P19419 1-428).
T2 sequence: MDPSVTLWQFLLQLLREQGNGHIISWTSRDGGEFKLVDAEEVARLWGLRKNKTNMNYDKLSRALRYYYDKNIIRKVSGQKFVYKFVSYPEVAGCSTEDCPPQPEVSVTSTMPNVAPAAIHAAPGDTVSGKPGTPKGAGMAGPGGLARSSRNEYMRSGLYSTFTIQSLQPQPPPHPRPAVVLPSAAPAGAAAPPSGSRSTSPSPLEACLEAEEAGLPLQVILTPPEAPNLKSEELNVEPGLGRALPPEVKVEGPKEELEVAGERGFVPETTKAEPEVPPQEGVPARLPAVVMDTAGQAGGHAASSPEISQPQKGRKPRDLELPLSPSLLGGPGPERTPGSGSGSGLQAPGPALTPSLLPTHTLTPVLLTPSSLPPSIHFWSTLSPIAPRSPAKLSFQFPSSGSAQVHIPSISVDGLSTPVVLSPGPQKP
The method, boiled down:
as §1

In a further test the target is T3, GABPA (Homo sapiens, UniProt Q06546 1-454).
T3 sequence: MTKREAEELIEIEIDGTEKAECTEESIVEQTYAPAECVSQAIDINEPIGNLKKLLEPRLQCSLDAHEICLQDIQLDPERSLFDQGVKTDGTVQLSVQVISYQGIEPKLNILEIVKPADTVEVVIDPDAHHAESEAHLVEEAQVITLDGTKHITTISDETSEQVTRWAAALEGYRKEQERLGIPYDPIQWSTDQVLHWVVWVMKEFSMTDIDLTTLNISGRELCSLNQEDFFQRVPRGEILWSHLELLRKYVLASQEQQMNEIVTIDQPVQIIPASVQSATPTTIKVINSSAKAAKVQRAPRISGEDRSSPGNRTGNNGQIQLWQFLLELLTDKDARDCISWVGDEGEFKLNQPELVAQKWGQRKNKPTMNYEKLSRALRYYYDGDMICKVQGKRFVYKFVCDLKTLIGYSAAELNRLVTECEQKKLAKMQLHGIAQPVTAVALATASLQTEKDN
Summed up:
as §1

A further test concerns the target T4, ERG (Homo sapiens, UniProt P11308 1-479).
T4 sequence: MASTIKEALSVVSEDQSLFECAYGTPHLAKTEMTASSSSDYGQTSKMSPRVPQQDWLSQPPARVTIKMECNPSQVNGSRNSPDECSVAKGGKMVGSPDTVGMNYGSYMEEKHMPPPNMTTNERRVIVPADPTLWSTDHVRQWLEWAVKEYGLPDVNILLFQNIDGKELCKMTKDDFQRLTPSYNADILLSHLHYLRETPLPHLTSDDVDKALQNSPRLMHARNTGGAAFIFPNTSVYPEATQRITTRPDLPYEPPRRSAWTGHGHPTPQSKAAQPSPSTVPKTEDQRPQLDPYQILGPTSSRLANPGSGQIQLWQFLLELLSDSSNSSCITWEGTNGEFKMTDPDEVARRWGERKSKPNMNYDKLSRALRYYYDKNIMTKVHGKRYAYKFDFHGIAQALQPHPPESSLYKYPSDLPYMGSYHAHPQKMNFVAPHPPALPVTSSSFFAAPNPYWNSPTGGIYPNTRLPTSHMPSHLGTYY
The method, boiled down:
as §1

A further test has as its target ELF1 (Homo sapiens, UniProt P32519 1-619). The method, boiled down: as §1
Another test deals with T5, EHF (Homo sapiens, UniProt Q9NZC4 1-300).
T5 sequence: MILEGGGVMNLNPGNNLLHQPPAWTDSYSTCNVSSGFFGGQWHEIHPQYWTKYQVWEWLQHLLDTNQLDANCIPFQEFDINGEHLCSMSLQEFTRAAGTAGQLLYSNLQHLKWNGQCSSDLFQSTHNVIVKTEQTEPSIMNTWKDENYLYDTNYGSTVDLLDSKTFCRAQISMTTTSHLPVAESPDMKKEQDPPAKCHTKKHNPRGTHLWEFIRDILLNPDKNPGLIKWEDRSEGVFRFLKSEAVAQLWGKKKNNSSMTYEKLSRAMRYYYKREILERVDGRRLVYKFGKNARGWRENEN
Summed up:
as §1

A further test has as its target SPI1 (Homo sapiens, UniProt P17947 1-270). Summed up: as §1
The target in the next test is SPIB (Homo sapiens, UniProt Q01892 1-262). Summed up:
as §1

The next test addresses T6, ELK3 (Homo sapiens, UniProt P41970 1-407).
T6 sequence: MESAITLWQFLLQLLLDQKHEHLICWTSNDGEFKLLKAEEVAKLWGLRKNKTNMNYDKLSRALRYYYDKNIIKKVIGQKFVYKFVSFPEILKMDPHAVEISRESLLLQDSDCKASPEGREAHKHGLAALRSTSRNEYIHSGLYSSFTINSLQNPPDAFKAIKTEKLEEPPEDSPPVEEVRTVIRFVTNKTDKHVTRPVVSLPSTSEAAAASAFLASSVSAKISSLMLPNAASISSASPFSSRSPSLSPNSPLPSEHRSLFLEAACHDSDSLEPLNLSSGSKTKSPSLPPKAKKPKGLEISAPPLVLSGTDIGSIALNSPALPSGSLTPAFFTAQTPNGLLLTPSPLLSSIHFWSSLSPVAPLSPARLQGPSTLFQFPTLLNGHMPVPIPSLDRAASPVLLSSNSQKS
The method, boiled down: as §1

In a further test the target is T7, FEV (Homo sapiens, UniProt Q99581 1-238).
T7 sequence: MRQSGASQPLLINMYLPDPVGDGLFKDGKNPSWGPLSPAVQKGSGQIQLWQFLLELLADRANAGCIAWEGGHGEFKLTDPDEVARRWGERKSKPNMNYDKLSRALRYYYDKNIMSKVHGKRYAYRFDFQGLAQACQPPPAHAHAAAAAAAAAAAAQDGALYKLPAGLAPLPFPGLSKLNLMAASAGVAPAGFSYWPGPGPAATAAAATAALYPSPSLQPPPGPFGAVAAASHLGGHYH
The method, boiled down: as §1

A further test deals with ETV5 (Homo sapiens, UniProt P41161 1-510). Summed up:
as §1

For another test, the target named is T8, SPIC (Homo sapiens, UniProt Q8N5J4 1-248).
T8 sequence: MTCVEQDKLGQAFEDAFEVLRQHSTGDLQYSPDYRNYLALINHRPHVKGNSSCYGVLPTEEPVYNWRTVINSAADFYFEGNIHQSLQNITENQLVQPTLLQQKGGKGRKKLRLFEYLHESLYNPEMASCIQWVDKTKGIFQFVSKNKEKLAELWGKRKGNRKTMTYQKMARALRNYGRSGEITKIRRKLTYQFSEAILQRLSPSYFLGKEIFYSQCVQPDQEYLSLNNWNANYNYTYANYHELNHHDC
The method, boiled down: as §1

A further test deals with ELF4 (Homo sapiens, UniProt Q99607 1-663). The method, boiled down: as §1
ELF4, sequence (Q99607 whole entry): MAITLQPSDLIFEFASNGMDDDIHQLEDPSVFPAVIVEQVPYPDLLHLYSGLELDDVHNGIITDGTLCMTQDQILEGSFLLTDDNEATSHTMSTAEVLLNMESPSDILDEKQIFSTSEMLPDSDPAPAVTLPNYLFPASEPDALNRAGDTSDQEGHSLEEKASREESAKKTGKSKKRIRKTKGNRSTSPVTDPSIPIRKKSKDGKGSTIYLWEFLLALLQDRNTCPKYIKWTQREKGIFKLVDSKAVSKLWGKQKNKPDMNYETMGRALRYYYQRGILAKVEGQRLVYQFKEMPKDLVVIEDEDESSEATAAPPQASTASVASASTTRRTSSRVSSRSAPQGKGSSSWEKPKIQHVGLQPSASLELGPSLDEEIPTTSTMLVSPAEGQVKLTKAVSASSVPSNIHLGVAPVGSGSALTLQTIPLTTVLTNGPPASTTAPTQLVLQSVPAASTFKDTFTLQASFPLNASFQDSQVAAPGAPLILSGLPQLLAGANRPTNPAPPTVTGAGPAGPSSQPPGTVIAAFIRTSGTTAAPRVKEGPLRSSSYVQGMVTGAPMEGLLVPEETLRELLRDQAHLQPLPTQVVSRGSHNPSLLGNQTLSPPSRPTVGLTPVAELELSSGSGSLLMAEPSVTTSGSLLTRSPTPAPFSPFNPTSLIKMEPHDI
Another test deals with T9, ELK4 (Homo sapiens, UniProt P28324-2 1-405).
T9 sequence: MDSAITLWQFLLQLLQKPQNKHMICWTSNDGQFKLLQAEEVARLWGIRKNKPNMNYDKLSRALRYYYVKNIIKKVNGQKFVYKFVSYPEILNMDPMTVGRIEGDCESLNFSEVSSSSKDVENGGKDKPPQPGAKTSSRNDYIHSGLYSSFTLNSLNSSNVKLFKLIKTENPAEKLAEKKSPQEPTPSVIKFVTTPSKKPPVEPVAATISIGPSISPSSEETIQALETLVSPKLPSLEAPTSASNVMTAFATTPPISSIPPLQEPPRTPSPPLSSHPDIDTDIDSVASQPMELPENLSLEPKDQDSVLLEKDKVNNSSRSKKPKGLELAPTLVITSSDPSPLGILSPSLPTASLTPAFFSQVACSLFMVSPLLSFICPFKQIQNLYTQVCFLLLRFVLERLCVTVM
The method, boiled down: as §1

A further test concerns the target T10, ETV2 (Homo sapiens, UniProt O00321 1-342).
T10 sequence: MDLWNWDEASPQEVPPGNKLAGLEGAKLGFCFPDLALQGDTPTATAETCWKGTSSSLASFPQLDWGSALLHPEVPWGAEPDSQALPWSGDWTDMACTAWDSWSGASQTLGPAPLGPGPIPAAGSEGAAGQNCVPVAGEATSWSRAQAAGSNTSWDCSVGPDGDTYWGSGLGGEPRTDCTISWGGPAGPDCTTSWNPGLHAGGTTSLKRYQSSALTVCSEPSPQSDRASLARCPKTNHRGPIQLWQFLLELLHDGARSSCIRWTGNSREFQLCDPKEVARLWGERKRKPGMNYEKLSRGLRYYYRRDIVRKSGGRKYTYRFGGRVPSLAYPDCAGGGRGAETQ
The method, boiled down: as §1

The next test has as its target ETV1 (Homo sapiens, UniProt P50549 1-477). The method, boiled down:
as §1

SPIB, sequence (Q01892 whole entry): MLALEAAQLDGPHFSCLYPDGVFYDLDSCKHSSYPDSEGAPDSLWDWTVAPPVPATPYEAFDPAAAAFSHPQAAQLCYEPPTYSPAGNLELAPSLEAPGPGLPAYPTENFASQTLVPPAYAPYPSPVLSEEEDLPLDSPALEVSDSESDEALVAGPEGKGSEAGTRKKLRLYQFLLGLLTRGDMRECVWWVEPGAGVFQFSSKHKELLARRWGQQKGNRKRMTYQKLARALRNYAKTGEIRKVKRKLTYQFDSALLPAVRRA
ELF1, sequence (P32519 whole entry): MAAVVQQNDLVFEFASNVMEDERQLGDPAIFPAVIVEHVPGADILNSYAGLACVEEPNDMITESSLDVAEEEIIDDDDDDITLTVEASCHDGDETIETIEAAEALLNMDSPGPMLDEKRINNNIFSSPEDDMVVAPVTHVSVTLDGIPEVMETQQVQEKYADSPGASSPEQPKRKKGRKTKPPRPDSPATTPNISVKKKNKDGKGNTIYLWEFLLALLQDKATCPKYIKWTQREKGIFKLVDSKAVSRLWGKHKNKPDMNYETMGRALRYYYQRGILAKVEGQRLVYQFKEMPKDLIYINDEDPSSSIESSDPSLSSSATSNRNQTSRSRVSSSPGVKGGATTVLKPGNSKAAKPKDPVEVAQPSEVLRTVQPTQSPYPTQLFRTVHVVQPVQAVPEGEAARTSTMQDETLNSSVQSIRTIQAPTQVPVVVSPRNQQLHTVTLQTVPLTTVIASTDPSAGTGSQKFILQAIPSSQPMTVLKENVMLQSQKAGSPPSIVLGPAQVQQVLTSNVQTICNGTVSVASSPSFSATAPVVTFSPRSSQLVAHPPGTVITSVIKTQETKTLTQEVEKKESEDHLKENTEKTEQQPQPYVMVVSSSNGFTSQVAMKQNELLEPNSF
ETV5, sequence (P41161 whole entry): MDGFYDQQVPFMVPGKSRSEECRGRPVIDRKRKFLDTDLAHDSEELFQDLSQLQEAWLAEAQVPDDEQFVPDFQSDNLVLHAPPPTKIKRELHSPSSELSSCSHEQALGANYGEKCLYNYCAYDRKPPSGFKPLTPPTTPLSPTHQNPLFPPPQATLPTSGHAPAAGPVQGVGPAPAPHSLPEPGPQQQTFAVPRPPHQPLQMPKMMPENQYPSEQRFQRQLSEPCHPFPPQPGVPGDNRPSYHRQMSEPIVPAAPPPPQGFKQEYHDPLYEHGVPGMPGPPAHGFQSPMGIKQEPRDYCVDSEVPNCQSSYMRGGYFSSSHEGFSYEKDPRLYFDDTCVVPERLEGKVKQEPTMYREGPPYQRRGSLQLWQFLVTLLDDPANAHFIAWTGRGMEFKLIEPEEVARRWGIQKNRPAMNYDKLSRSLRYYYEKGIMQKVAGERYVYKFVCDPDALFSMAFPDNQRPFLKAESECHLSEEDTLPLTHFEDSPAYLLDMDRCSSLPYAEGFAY
ETV1, sequence (P50549 whole entry): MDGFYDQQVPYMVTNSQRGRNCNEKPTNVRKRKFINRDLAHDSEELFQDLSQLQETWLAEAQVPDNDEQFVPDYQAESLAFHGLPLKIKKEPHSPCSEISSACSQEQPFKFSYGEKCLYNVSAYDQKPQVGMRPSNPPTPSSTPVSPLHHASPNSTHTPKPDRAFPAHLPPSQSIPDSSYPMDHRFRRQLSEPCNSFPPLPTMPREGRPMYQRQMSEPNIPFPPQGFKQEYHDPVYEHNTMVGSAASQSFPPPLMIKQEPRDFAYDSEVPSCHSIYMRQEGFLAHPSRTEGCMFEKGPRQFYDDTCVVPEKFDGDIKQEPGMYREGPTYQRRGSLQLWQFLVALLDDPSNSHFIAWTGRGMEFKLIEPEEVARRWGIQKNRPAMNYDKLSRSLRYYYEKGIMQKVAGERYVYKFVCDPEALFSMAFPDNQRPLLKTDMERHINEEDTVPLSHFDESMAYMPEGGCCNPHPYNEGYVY

As for GCCCGC, the binding signal in the test with FLI1 was 1.09 fold enrichment (6-mer frequency, TF over GST control); with ELK1 it was 1.15 fold enrichment (6-mer frequency, TF over GST control); in the test with GABPA, 1.1 fold enrichment (6-mer frequency, TF over GST control); in the test with ERG, 1.1 fold enrichment (6-mer frequency, TF over GST control); with ELF1, 1.07 fold enrichment (6-mer frequency, TF over GST control); with EHF, 1.09 fold enrichment (6-mer frequency, TF over GST control). In addition, the binding signal is 1.01 fold enrichment (6-mer frequency, TF over GST control) in the test with SPI1; 1.03 fold enrichment (6-mer frequency, TF over GST control) with SPIB; 1.24 fold enrichment (6-mer frequency, TF over GST control) with ELK3; 1.11 fold enrichment (6-mer frequency, TF over GST control) with FEV; 1.02 fold enrichment (6-mer frequency, TF over GST control) with ETV5; 1.34 fold enrichment (6-mer frequency, TF over GST control) with SPIC. The binding signal in the test with ELF4 is 1.19 fold enrichment (6-mer frequency, TF over GST control); with ELK4, 1.15 fold enrichment (6-mer frequency, TF over GST control); with ETV2 it was 1.16 fold enrichment (6-mer frequency, TF over GST control); with ETV1, 1.06 fold enrichment (6-mer frequency, TF over GST control).

With TGGTCC, the binding signal in the test with FLI1 was 1.25 fold enrichment (6-mer frequency, TF over GST control); in the test with ELK1, 1.23 fold enrichment (6-mer frequency, TF over GST control); in the test with GABPA, 1.18 fold enrichment (6-mer frequency, TF over GST control); with ERG, 1.26 fold enrichment (6-mer frequency, TF over GST control); with ELF1 it was 1.35 fold enrichment (6-mer frequency, TF over GST control); with EHF, 1.26 fold enrichment (6-mer frequency, TF over GST control). The binding signal is 1.18 fold enrichment (6-mer frequency, TF over GST control) in the test with SPI1; 1.32 fold enrichment (6-mer frequency, TF over GST control) with SPIB; 1.15 fold enrichment (6-mer frequency, TF over GST control) with ELK3; 1.12 fold enrichment (6-mer frequency, TF over GST control) with FEV; 1.23 fold enrichment (6-mer frequency, TF over GST control) in the test with ETV5; 1.32 fold enrichment (6-mer frequency, TF over GST control) with SPIC. Further, the binding signal with ELF4 is 1.22 fold enrichment (6-mer frequency, TF over GST control); with ELK4, 1.29 fold enrichment (6-mer frequency, TF over GST control); with ETV2, 1.23 fold enrichment (6-mer frequency, TF over GST control); in the test with ETV1, 1.2 fold enrichment (6-mer frequency, TF over GST control).
